Bioassay records: PubChem BioAssay, National Center for Advancing Translational Sciences (NCATS)
Only some compounds are listed: those with a hit (about 12% of all), similar ones and a draw of the others.
Sfp inh: inhibitors of Bacillus subtilis Sfp phosphopantetheinyl transferase. Biochemical Sfp PPTase activity, qHTS. hit rate 3.5% among 310,000. AID 1490. Potency, µM, for inactives: largest response in the series, negative = inhibition, actives largely listed as inhibitors;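 further: the enzyme is Sfp with the accession as filed and its product quenches rhodamine fluorescence; 0% = enzyme reaction without inhibitor and -100% = no enzyme wells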
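Fluorescence-quenching assay: 15 nM Sfp-PPTase preincubated 15 min at room temperature with compound, then 5 uM rhodamine-CoA and 12.5 uM BHQ-2-labelled YbbR peptide added. Fluorescence (ex 525/em 598 nm) read at start and after 30 min; difference gives rate.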
BAZ2B block: inhibitors of human BAZ2B bromodomain; Q9UIF8; AlphaScreen BAZ2B-H3K14Ac peptide displacement; Potency, µM (highest dose often 114 µM), inactives show at the top dose activity change, negative = inhibition, usual class: inhibitors; hit rate 4.4% among 360,000; AID 504333; further: on the % scale 0 is the no-effect control and ±100 the full control effect; nearly all actives have a fitted effect of over 60% in size
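Protein-peptide AlphaScreen: BAZ2B 50 nM, b-H3K14Ac 50 nM, 1x PBS pH 7.4 + 0.01% Tween-20. Preincubation 30 min RT; cpd 30 min RT (top 110 uM); beads 20 min RT, light-protected.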
L3MBTL1 inh: inhibitors of human L3MBTL1; AlphaScreen L3MBTL1–H3K9me1 peptide binding; hit rate 0.66% among 230,000; Q9Y468; Potency, µM (top dose mostly 57.1 µM), for the others: at the top dose activity, negative = inhibition, most hits filed as inhibitors; further: on the % scale 0 is the no-effect control and ±100 the full control effect; nearly all actives have a fitted effect of over 60% in size
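Read-out is AlphaScreen signal from streptavidin donor and nickel chelate acceptor beads (10 ug/mL final each) bridging L3MBTL1 (50 nM) and biotinylated K9-monomethylated H3(1-15) peptide (75 nM), after 30 min compound exposure at room temperature.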
G9a inh: blocks human histone lysine methyltransferase G9a; G9a H3K9 monomethylation, AlphaScreen, 2 h; AID 504332; hit rate 8.8% among 350,000; Q96KQ7; Potency, µM (titrated, usually from 102 µM), for inactives: at the top dose activity, negative = inhibition, usual class: inhibitors; further: on the % scale 0 is the no-effect control and ±100 the full control effect; nearly all actives have a fitted effect of over 75% in size
Target sequence (Q96KQ7 913-1193 limits assumed): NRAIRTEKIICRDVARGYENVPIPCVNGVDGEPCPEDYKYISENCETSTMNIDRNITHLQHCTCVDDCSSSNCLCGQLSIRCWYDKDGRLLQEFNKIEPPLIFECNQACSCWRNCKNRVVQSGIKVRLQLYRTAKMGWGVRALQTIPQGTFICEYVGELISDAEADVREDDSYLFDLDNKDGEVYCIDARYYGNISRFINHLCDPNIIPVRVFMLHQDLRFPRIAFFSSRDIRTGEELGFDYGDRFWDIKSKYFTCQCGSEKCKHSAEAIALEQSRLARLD
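Step 1: enzyme (final 20 nM) with compound, 15 min RT. Step 2: substrate peptide 500 nM and SAM 20 uM, 2 h RT. Step 3: anti-H3K9me1 antibody and AlphaScreen beads, 10 min, then plate read.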
HP1b chromo inh: blocks HP1-beta chromodomain binding to methylated histone tails; Potency, µM (highest dose often 114 µM), for inactives: at the top dose activity change, negative = inhibition, hits mostly inhibitors; AlphaScreen HP1-beta / biotin-H3K9me3 peptide binding; hit rate 0.56% among 390,000; AID 540317; P83916; further: nearly all actives have a fitted effect of over 70% in size
Target sequence (P83916 whole entry, looked up): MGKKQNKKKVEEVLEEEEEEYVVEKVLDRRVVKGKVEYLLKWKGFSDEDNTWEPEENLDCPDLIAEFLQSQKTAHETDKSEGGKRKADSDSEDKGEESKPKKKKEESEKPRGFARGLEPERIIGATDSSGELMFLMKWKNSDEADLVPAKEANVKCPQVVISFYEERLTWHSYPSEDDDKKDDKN
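Compound inhibition of the preformed complex between 50 nM HP1-beta and 50 nM biotinylated H3K9me3 peptide was read by AlphaScreen. Buffer was PBS pH 7.4 with 0.01% Tween-20. Incubations ran 30 min at room temperature, with 10 ug/mL donor/acceptor beads.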
JMJD2A Tudor inh: blocks the human JMJD2A Tudor domain; hit rate 4.4% among 390,000; Potency, µM (top dose mostly 114 µM), inactives show at the top dose activity change, negative = inhibition, most hits filed as inhibitors; O75164; AlphaScreen JMJD2A-Tudor / H3K4me3 peptide binding; further: on the % scale 0 is the no-effect control and ±100 the full control effect; nearly all actives have a fitted effect of over 50% in size
The depositor's hits bear a star; ? = inconclusive; . = not tested or not shown; ! = a repeat was not active; [ ] = remark or other dose. The call rests on the fitted dose curve; in most records, active means well fitted curve in the direction sought with a large enough effect; inconclusive means small, poorly fitted or top-dose-only effect, or another doubt; inactive means no such curve, though single readings can be large; an effect the other way counts as inactive or inconclusive. Potency means the concentration at half of the fitted maximal effect.

SMILES	Sfp inh	BAZ2B block	L3MBTL1 inh	G9a inh	HP1b chromo inh	JMJD2A Tudor inh
Cn1c(=O)n(C)c2cc(N3CCCCC3)c(NC(=O)c3ccc(C(C)(C)C)cc3)cc21	.	-10%	.	?	10%	-23%
CCOC(=O)C1CCCN(C(=O)c2ccc(CS(=O)(=O)c3ccc(C)cc3)o2)C1 (stereo not given)	-3%	?	.	50µM*	20%	?
Cn1c(N)c(C(=O)N/N=C/c2ccccc2)sc1=S	1%	1%	.	.	14%	-10%
C=CCN(CC=C)Cc1c(O)ccc2c1oc(=O)c1ccccc12	.	.	.	.	?	8.9µM*
Cn1c(=O)n(Cc2ccccc2Cl)c(=O)c2c1nc1n2CCN1c1ccccc1	.	-3%	.	-33%[59 µM]	32%	-9%
Cc1cccc(OCCn2c(-c3ccc(Cl)cc3)nc3ccccc3c2=O)c1C	.	4%	.	-1%[59 µM]	47%	2%
COc1ccccc1CNC(=O)c1cn(C)c2ccc(S(=O)(=O)N(C)C3CCCCC3)cc2c1=O	.	.	.	6%[59 µM]	12%	-22%
CC#CCN1c2ccccc2[C@]23C[C@@H](C(=O)OC)N(S(=O)(=O)c4ccc(C(F)(F)F)cc4)C2=NC(C(=O)OC)=C(C(=O)OC)[C@H]13	11%	.	.	.	.	.
Cc1cc(C(=O)NCCCn2ccnc2)sc1-c1ccccc1	-4%	50µM*	-19%	?	-4%	?
COC(=O)CN1C(=O)CSc2ccc(S(=O)(=O)Nc3cccc(C)c3)cc21	.	-9%	.	-42%[59 µM]	49%	-8%
O=[N+]([O-])c1cc([N+](=O)[O-])c2cc3ccccc3nc2c1	-6%	?	.	?	11%[57 µM]	-30%
C=C[C@@]1(C)CC(=O)[C@@]2(O)[C@@]3(C)[C@@H](O)CCC(C)(C)[C@@H]3[C@H](O)[C@H](OC(C)=O)[C@@]2(C)O1	-12%	.	.	.	.	.
Fc1ccc(CSc2ccc(-c3ccc4c(c3)OCO4)nn2)cc1	3%	3%	1%	-3%	29%	-2%
CCN1CCN(CCOCCOc2ccccc2-c2ccccc2)CC1	50µM*	20µM*	-2%	7.9µM*	.	.
CCCCN(C)C(=O)C1CCCN(c2ncnc3onc(C)c23)C1 (stereo not given)	.	27%[57.1 µM]	.	1%[59 µM]	68%	-6%
O=S(=O)(c1ccccc1)c1nnn2c1nc(Nc1ccccc1)c1cc(Cl)ccc12	.	4%	.	4%[59 µM]	15%	?
COc1ccc(NC(=O)c2ccc3ccccc3c2)cc1NS(=O)(=O)c1ccc(F)cc1	10%	-7%	-8%	-6%[59 µM]	4%	-23%
COc1ccc(N2CCN(CCCNC(=O)C(=O)c3c(C)[nH]c4ccccc34)CC2)cc1	2%	28µM*	.	-1%[0.0925 µM]	?	45µM*
COn1c(SC(C)C)nc2ccccc2c1=O	-9%	7%	-3%	1%[12.7 µM]	15%	11%
CCOc1ccc(Oc2ccc(S(=O)(=O)N3CCOCC3)cc2NC(=O)C2=COCCO2)cc1	.	0%	-9%	14%[2.33 µM]	-3%	-22%
C#CCOCCOCCOCCNc1nc(N2CCN(C(=O)CCCCCCCCCCNC(=O)Cn3cc(CCCCCN)nn3)CC2)nc(N2CCN(C(=O)CCCCCCCCCCNC(=O)Cn3cc(C[C@@H](C)O)nn3)CC2)n1	.	79µM*	6%	13%[2.33 µM]	-27%	25µM*
Cc1ccc(C(=O)OCc2cc3ccccc3[nH]c2=O)cc1	12%	2%	7%	-5%	16%	-12%
C=CCc1ccc(OCCOCCOc2cccc3ccc(C)nc23)c(OC)c1	?	28µM*	-12%	3.5µM*	16µM*	1.1µM*
CN(C)CCCC1(c2ccc(F)cc2)OCc2cc(C#N)ccc21 (stereo not given)	17%	-2%	-4%	71µM*!	10%	-22%
N#C/C(=N\Nc1ccc(F)cc1)C(=N)N1CCCCC1	10%	?	.	?	24%	-30%
SMILES	Sfp inh	BAZ2B block	L3MBTL1 inh	G9a inh	HP1b chromo inh	JMJD2A Tudor inh
Cc1ccc(S(=O)(=O)c2nc(-c3ccco3)oc2SCC(N)=O)cc1	1%	-10%	.	?	-25%	-24%
Cc1ccsc1C1CC(=O)Nc2ccccc2S1 (stereo not given)	6%	-24%	.	-5%	31%	-15%
CCOC(=O)c1[nH]c(C)c(CCC(=O)Nc2ccc(C(C)=O)cc2)c1C	.	-22%	.	1%[59 µM]	13%[57 µM]	-28%
CC(=O)c1ccc(Nc2ccc(-c3ccccc3C)nn2)cc1	-6%	79µM*	-18%	.	10%	-32%
OC(c1ccccn1)C(O)c1ccccn1 (stereo not given)	.	.	.	.	-11%	50µM*
CCn1c(Cl)c(C=O)s/c1=N\S(=O)(=O)c1ccccc1	?	17%	-17%	45µM*	-5%	-24%[11.4 µM]
CCc1ccc(CNC(=O)c2cc(=O)[nH]c3ccc(S(=O)(=O)N4CCCCC4)cc23)cc1	.	-2%	.	5%[59 µM]	42%	-7%
Cc1cc(C)nc(NS(=O)(=O)c2ccc(N=Cc3c(C)[nH]n(-c4ccccc4)c3=O)cc2)n1	8%	-7%	-5%	5%[59 µM]	-5%	79µM*
COc1cc(Br)c(CN2CCCN(C)CC2)cc1OC	-2%	-27%	-4%	71µM*	29%	-17%
Cc1c(Cl)cccc1NC(=O)C(CCS(C)(=O)=O)N1Cc2ccccc2C1=O (stereo not given)	.	3%	.	6%[59 µM]	-8%	-15%
CC(Oc1ccccc1)C(=O)Nc1ccc(C(=O)OCc2cc(=O)n3nc(C4CC4)sc3n2)cc1 (stereo not given)	.	-12%	.	24%[59 µM]	-12%	-15%
Cc1cccc(NC(=O)CSCC(=O)N(C)CCOc2ccc(Cl)cc2)c1	.	-3%	0%	56µM*	23%	-10%
COc1ccc(C(=O)NC(=S)NNC(=O)[C@H]2C[C@@H]2c2ccccc2)cc1OC	-4%	0%	2%	45µM*	-3%	-25%
COc1ccccc1N1C(=O)C2C(c3ccccc3F)NN(C(=O)c3ccc(C)cc3)C2C1=O (stereo not given)	?	-3%	-4%	20µM*	35%	-16%
O=C(/C=C\c1ccco1)Oc1cccc2cccnc12	?	32µM*	.	-47%	-12%	?
O=S(=O)(O)c1cccc2c(N=Nc3ccc(O)c4ncccc34)cccc12	-7%	22µM*	.	10µM*	22µM*	25µM*
COc1c([N+](=O)[O-])c(=O)n(-c2ccccc2)c2ccccc12	18µM*	-25%	-4%	?	26%	-16%
COc1cc(O)c(C(CCN2CCN(c3ccccc3)CC2)c2ccc(N(C)C)cc2)c(OC)c1 (stereo not given)	-9%	7.9µM*	.	?	20µM*	10µM*
Cn1c(CSCc2ccc(Cl)cc2)n[nH]c1=S	13%	-22%	3%	10µM*	6%	?
Cc1ccc(OCC(=O)Nc2ccc3nc(SCC(=O)N4CCOCC4)sc3c2)cc1C	.	-1%	.	9%[59 µM]	65%	4%
COc1ccccc1C1CC(c2c(-c3ccccc3)c3cc(Cl)ccc3[nH]c2=O)=NN1S(C)(=O)=O (stereo not given)	-25%	-5%	-7%	?	30%	-18%
Cc1c(C(=O)N(C)C)sc2c1c(=O)n(-c1ccc(F)cc1)c(=O)n2Cc1ccccc1C#N	.	-4%	.	5%[59 µM]	29%	0%
